Out of some 420,000 compounds screened, about 64,000 (15%) were called active. About 27% were inconclusive and are not listed. Calls come from the whole dose curve; as a rule, active = well fitted inhibition curve with a large enough effect; inconclusive = small, poorly fitted or top-dose-only effect; inactive = flat fitted curve, though single readings scatter. A selection follows.
Experiment: qHTS for Inhibitors of human tyrosyl-DNA phosphodiesterase 1 (TDP1): qHTS in cells in absence of CPT; note: nearly all actives have a fitted effect of over 55% in size
Conditions: DT40 Tdp1-/- hTDP1 cells, no CPT, ATP luminescence, 48 h; activity change, negative = growth inhibition: at 46.2 µM (top of the series)
Procedure, shortened: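 Seeded 400 DT40-hTDP1 cells/well (vehicle DMSO, no 20 nM CPT); pinned compounds; ≥48 hr at 37 °C; CellTiter-Glo luminescence as viability measure.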
For `Cc1cc(NC(=O)CCC(=O)N(CC(=O)NCC2CCCO2)c2ccccc2C)no1` (centres undefined), the “activity change, negative = growth inhibition” value was 1.54% (inactive).
For `CCc1ccccc1NC(=O)c1ccc(F)c(S(=O)(=O)NC2CCCCCC2)c1`, the “activity change, negative = growth inhibition” value was -7.92% (inactive).
For `CCOc1cc(/C=N/NC(=O)c2ccncc2)cc(Br)c1O`, the “activity change, negative = growth inhibition” value was 1.15% (inactive).
For `COc1ccc(Nc2nc(Cl)nc(NCc3ccco3)n2)cc1`, the “activity change, negative = growth inhibition” value was -25.1% (inactive).
With `FC(F)(F)c1cccc(-c2cn[nH]c2C2CCCN(Cc3cccn3-c3ccccn3)C2)c1` (centres undefined) the “activity change, negative = growth inhibition” value was -15.9% (inactive).
In the case of `COc1cc(NC(=S)NCc2ccc(S(N)(=O)=O)cc2)cc(OC)c1`, the “activity change, negative = growth inhibition” value is reported as -21.2% (inactive).
For `CS(=O)(=O)N(CC(=O)N1CCN(Cc2ccc3c(c2)OCO3)CC1)c1ccc2c(c1)OCO2`, the “activity change, negative = growth inhibition” value was -25.9% (inactive).
With `C/C(=N\NC(=O)Cc1ccc(Cl)cc1)c1ccccn1` the Potency was 2.31 µM (active).
For `Cc1cccc(N2CCN(S(=O)(=O)c3ccc4[nH]c5c(c4c3)CCCCC5)CC2)c1C`, the Potency was 4.61 µM (active).
For `CC(C)C(NC(=O)C1CCC(C(C)(C)C)CC1)C(=O)NCCCN1CCCCC1` (centres undefined), the “activity change, negative = growth inhibition” value was -16.1% (inactive).
For `CC1(C)NC(=O)N(CCOc2cccc(Oc3ccccc3)c2)C1=O`, the “activity change, negative = growth inhibition” value was -8.49% (inactive).
With `CCOc1cc(CNCc2ccccn2)ccc1OCC(=O)NC(C)(C)C` the “activity change, negative = growth inhibition” value was -73.4% (inactive).
With `CCc1ccccc1NC(=O)CN1CCN(C(=O)c2cc(C3CC3)nn2-c2ccccc2)CC1` the Potency was 23.1 µM (active).
For `CCOC(=O)C1CCCN(C(=O)C2CCN(c3nnc(-n4cccc4)s3)CC2)C1` (centres undefined), the “activity change, negative = growth inhibition” value was -25.4% (inactive).
With `COc1cccc(N(CC(=O)N2CCc3ccccc3C2)S(C)(=O)=O)c1` the “activity change, negative = growth inhibition” value was 5.09% (inactive).
In the case of `CSc1ccc(Cl)c(C(=O)OCC(=O)N2CCNC2=O)c1`, the “activity change, negative = growth inhibition” value is reported as -20.3% (inactive).
For `O=C(c1ccco1)N1CCC[C@@]2(CCN(Cc3nccs3)C2)C1`, the “activity change, negative = growth inhibition” value was -12.2% (inactive).
For `Cc1cc[n+](C2CCCCC2)cc1`, the Potency was 15.8 µM (active).
With `Cc1cc(C)n(-c2cc(Oc3ccccc3)ncn2)n1` the “activity change, negative = growth inhibition” value was -2.2% (inactive).
In the case of `Cn1cccc1C(=O)OCC(=O)NCCc1ccccc1`, the “activity change, negative = growth inhibition” value is reported as 20.3% (inactive).
For `Nc1nc(SCC(=O)NN(c2ccccc2)c2ccccc2)n[nH]1`, the “activity change, negative = growth inhibition” value was -12.2% (inactive).
With `CCOc1ccccc1N1C(=O)CC(Sc2nccc(C)n2)C1=O` (centres undefined) the Potency was 20.6 µM (active).
In the case of `Cc1cc(NC(=O)COn2nnc3ccccc32)no1`, the “activity change, negative = growth inhibition” value is reported as -17.8% (inactive).
For `CC(=O)/C(=N\Nc1ccc(Cl)cc1Cl)Sc1cccc2cccnc12`, the Potency was 4.11 µM (active).
With `O=C(NC(=S)Nc1ccc(S(=O)(=O)Nc2ncccn2)cc1)c1cccc(Br)c1` the “activity change, negative = growth inhibition” value was -16.1% (inactive).
For `CN(C)N=Nc1ccc2nc[nH]c2c1`, the “activity change, negative = growth inhibition” value was -13.4% (inactive).
For `CN1OC[C@@H]2CN(C(=O)c3cccnc3)[C@H](c3ccc(N4CCCCC4)cc3)C[C@@H]21`, the “activity change, negative = growth inhibition” value was 12.5% (inactive).
In the case of `CCc1ccc(NC(=O)c2cc(S(=O)(=O)N3CCCC(C)C3)cn2C)cc1` (centres undefined), the “activity change, negative = growth inhibition” value is reported as -0.723% (inactive).
With `CS(=O)(=O)Nc1ccc(C2=NN(S(C)(=O)=O)C(c3cccs3)C2)cc1` (centres undefined) the “activity change, negative = growth inhibition” value was 6.29% (inactive).
With `O=C(O)c1ccccc1-c1cccc2nncn12` the “activity change, negative = growth inhibition” value was -7.8% (inactive).
For `Cc1ccc(F)c(S(=O)(=O)NC(=O)C2(C)CCN2C(=O)CCc2cccs2)c1` (centres undefined), the “activity change, negative = growth inhibition” value was -14.3% (inactive).
With `CC(=NNC(=O)c1ccncc1)c1ccc(Cl)c(Cl)c1` the “activity change, negative = growth inhibition” value was -27.8% (inactive).
In the case of `CO/N=C/CC(=O)c1ccc(OC)cc1`, the “activity change, negative = growth inhibition” value is reported as -8.75% (inactive).
In the case of `Cc1cc(C)cc(OCC(=O)Nc2cc(NC(=O)COc3cc(C)cc(C)c3)cc(C(=O)O)c2)c1`, the “activity change, negative = growth inhibition” value is reported as -27.8% (inactive).
For `COc1ccccc1C(=O)NC(=O)COC(=O)c1ccco1`, the “activity change, negative = growth inhibition” value was -4.23% (inactive).
With `CCOc1cc(/C=N/Nc2cc(C)nc3ccc(C)cc23)ccc1O` the Potency was 25.9 µM (active).
For `O=C(Nc1cccnc1Cl)c1cc(-c2ccccc2O)on1`, the “activity change, negative = growth inhibition” value was -23.4% (inactive).
With `Cc1ccc(CN2CCN(Cc3ccc(OCCO)cc3)CC2CCO)o1` (centres undefined) the “activity change, negative = growth inhibition” value was 9.04% (inactive).
For `O=C1CCCCC(=O)c2ccccc2N1`, the “activity change, negative = growth inhibition” value was -4.74% (inactive).
In the case of `C[N+](C)(C)CCOP(=O)([O-])OC[C@H](O)CO`, the “activity change, negative = growth inhibition” value is reported as -9.67% (inactive).
For `CCc1nn(CC(=O)N2CCN(c3cccc(C(F)(F)F)c3)CC2)c(=O)c2cc3occc3n12`, the “activity change, negative = growth inhibition” value was -10.6% (inactive).
In the case of `C#CC(C)(CC)NC(=O)Cn1nnc(-c2ccc(OCc3c(F)cccc3Cl)cc2)n1` (centres undefined), the Potency is reported as 18.4 µM (active).
For `CCN(CC)c1nc(-c2ccccc2)cc(C(F)(F)F)c1C#N`, the “activity change, negative = growth inhibition” value was -7.9% (inactive).
With `Cc1cc(C)cc(NC(=O)C(c2ccccc2)N2CCN(CC(=O)N3CCCC3)CC2)c1` (centres undefined) the “activity change, negative = growth inhibition” value was -3.14% (inactive).
For `Cc1csc(NC(=O)c2ccc(-c3ccc(Cl)cc3Cl)o2)n1`, the Potency was 5.17 µM (active).
For `COc1ccc(-c2nn3c(-c4ccc(OC)cc4)nnc3c3ccccc23)cc1`, the “activity change, negative = growth inhibition” value was 1.41% (inactive).
For `Cc1ccc(NC(=O)C(C)Sc2nnc(C3CC3)n2C2CC2)cc1S(=O)(=O)N1CCOCC1` (centres undefined), the “activity change, negative = growth inhibition” value was 15% (inactive).
In the case of `CCC(C)C1(C2CCCC2)NC(=O)NC1=O` (centres undefined), the “activity change, negative = growth inhibition” value is reported as -8.57% (inactive).
With `Cc1c(C(=O)O)nnn1-c1nonc1N` the “activity change, negative = growth inhibition” value was 0.48% (inactive).

From PubChem BioAssay AID686978 (National Center for Advancing Translational Sciences (NCATS), 2013)
% is set by controls: 0 for no effect and ±100 for the full control effect; potency is the fitted concentration of half-maximal effect.
